The subject of one assay is human monocyte-derived macrophages (polarized). The assay is described as follows: cell shape (eccentricity) Z-score vs DMSO control; higher = more elongated, M2-like morphology. The following applies: 5 µM; 24 h; macrophage state: M1-polarized (IFNg + TNFa), cytokines present during treatment. The procedure:
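Primary-screen hits were rescreened on polarized hMDMs with the differentiating cytokines (IL-4 + IL-13 or IFNg + TNFa) kept in the medium during treatment with compound at 5 uM for 24 h. The eccentricity Z-score vs DMSO wells is averaged over experiments.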
For the compound `O=C(O)c1nn(Cc2ccc(Cl)cc2Cl)c2ccccc12`, the “cell shape (Z-score)” value is 4.43.

For the compound `CCC1(CC)C(=O)NC(=O)NC1=O`, the “cell shape (Z-score)” value is -5.4.

Consider `CCC(=O)CCCCC[C@@H]1NC(=O)[C@H]2CCCCN2C(=O)[C@H]([C@@H](C)CC)NC(=O)[C@H](Cc2cn(OC)c3ccccc23)NC1=O`, for which the “cell shape (Z-score)” value worked out at 4.88.

For the compound `CCNC(=O)C[C@@H]1N=C(c2ccc(Cl)cc2)c2cc(OC)ccc2-n2c(C)nnc21`, the “cell shape (Z-score)” value was -4.48.

`CNc1ccc2oc(C[C@H]3O[C@@]4(CC[C@H]3C)O[C@H]([C@H](C)C(=O)c3ccc[nH]3)[C@H](C)C[C@H]4C)nc2c1C(=O)O`: the “cell shape (Z-score)” value was -11.1.

Staying with this assay, now noted: 5 µM; 24 h; macrophage state: M2-polarized (IL-4 + IL-13), cytokines present during treatment.
Turning to `COc1ccc2c(c1)[nH]c1c(C)nccc12`, the “cell shape (Z-score)” value is -11.

`CC1=CC(=O)c2c(O)cccc2C1=O`: the “cell shape (Z-score)” value is 3.72.

With `CC(=O)O[C@@H]1CC2C(C)(C)C(=O)C=C[C@]2(C)C2CC[C@]3(C)C(=CC(=O)O[C@H]3c3ccoc3)[C@@]21C` (stereo partly drawn), the “cell shape (Z-score)” value is -9.39.

The values above are taken from the supplement of paper PMC7858590.
